Drawing on publication PMC7862700, “An all-to-all approach to the identification of sequence-specific readers for epigenetic DNA modifications on cytosine”, this text covers binding signal for 1 sequence.

What all share (assay): DAPPL (digital affinity profiling via proximity ligation, sequencing); 10 mM Tris-HCl pH 7.5, 50 mM NaCl, 1 mM DTT, 4% glycerol, room temperature, 30 min; GST-TFs on glutathione beads, 16-mer random dsDNA library, 0.1% formaldehyde crosslink after washing; high values mean tight binding
In one experiment the target is T1, FLI1 (Homo sapiens, UniProt Q01543 1-452).
T1 sequence: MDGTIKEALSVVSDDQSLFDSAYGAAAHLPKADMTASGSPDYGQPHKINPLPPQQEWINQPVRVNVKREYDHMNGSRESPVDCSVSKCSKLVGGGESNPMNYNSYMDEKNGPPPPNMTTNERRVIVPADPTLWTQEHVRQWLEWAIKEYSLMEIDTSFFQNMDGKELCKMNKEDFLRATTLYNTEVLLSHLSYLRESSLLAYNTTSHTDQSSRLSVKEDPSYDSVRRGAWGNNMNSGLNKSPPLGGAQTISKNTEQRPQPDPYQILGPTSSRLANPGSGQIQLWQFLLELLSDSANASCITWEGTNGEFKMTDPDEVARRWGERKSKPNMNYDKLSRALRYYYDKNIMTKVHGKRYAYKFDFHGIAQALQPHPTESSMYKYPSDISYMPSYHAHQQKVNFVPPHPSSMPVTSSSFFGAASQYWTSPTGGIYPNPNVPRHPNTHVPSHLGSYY
Conditions: protein: recombinant; tags: N-terminal GST; dsDNA, one strand shown. A digest of the protocol: (§1)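 The binding signal reported is, for every hexamer, its read frequency for a factor over its read frequency for the tag-only sample. Reads came from pools of yeast-expressed, GST-fused human transcription factors on glutathione beads, barcoded with DNA and mixed with that sample, which were incubated with 200 nmole of a random double-stranded 16-mer DNA library in Tris/NaCl/DTT/glycerol buffer at room temperature for 30 min. After washing, the pools were crosslinked with 0.1% formaldehyde, proximity-ligated with BsaI/T4 ligase for 1 h at 37 °C, PCR-amplified and sequenced on an Illumina NextSeq500.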

For another experiment, the target named is T2, ELK1 (Homo sapiens, UniProt P19419 1-428).
T2 sequence: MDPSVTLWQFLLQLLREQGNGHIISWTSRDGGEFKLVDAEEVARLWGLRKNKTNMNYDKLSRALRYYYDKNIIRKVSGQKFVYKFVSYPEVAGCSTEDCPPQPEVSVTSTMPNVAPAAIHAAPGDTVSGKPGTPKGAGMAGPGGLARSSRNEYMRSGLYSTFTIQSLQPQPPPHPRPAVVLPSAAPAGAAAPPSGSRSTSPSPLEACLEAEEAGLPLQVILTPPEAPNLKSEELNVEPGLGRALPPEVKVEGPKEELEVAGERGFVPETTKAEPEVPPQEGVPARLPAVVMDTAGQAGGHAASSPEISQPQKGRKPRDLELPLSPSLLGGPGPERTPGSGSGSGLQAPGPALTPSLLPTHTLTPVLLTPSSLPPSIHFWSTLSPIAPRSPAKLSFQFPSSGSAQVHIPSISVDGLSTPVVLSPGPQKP
The note with it: protein: recombinant; tags: N-terminal GST; dsDNA, one strand shown. A digest of the protocol:
as §1

The target in the next experiment is T3, GABPA (Homo sapiens, UniProt Q06546 1-454).
T3 sequence: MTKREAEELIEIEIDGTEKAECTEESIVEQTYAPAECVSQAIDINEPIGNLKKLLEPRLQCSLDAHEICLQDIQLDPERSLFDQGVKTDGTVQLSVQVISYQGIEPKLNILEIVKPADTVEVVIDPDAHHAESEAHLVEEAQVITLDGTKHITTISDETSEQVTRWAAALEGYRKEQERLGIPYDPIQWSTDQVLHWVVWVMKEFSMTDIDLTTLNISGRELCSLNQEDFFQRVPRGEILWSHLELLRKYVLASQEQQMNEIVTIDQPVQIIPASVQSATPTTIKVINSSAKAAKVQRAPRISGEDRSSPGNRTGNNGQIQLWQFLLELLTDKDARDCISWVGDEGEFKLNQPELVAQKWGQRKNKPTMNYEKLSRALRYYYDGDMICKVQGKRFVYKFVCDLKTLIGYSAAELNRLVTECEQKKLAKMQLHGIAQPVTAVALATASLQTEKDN
Conditions: protein: recombinant; tags: N-terminal GST; dsDNA, one strand shown. A digest of the protocol: as §1

The next experiment deals with T4, ERG (Homo sapiens, UniProt P11308 1-479).
T4 sequence: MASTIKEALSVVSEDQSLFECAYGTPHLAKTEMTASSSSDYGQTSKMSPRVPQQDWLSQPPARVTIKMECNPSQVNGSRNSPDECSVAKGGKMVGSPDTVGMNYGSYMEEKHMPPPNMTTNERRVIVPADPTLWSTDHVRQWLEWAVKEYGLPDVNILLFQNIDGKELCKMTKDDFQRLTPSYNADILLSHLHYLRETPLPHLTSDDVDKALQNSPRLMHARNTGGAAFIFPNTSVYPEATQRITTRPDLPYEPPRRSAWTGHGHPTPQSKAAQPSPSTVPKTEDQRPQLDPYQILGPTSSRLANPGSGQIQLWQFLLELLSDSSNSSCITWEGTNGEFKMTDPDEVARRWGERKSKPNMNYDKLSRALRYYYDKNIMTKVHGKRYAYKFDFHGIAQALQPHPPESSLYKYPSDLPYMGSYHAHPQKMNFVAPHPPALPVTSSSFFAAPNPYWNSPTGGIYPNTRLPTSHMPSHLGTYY
Conditions: protein: recombinant; tags: N-terminal GST; dsDNA, one strand shown. A digest of the protocol: as §1

A further experiment concerns the target ELF1 (Homo sapiens, UniProt P32519 1-619). Conditions: protein: recombinant; tags: N-terminal GST; dsDNA, one strand shown. A digest of the protocol: as §1
A further experiment deals with T5, EHF (Homo sapiens, UniProt Q9NZC4 1-300).
T5 sequence: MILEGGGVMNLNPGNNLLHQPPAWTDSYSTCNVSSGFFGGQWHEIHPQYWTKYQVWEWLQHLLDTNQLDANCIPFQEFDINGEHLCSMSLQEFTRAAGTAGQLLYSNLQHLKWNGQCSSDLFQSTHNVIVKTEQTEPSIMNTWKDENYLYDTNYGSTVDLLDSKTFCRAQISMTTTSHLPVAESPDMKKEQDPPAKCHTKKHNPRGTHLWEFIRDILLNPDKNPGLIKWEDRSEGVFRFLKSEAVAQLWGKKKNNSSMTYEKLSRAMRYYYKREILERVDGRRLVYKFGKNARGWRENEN
The note with it: protein: recombinant; tags: N-terminal GST; dsDNA, one strand shown. A digest of the protocol:
as §1

For another experiment, the target named is SPI1 (Homo sapiens, UniProt P17947 1-270). Conditions: protein: recombinant; tags: N-terminal GST; dsDNA, one strand shown. An outline of the steps:
as §1

The target of another experiment is SPIB (Homo sapiens, UniProt Q01892 1-262). Conditions: protein: recombinant; tags: N-terminal GST; dsDNA, one strand shown. An outline of the steps:
as §1

A further experiment addresses T6, ELK3 (Homo sapiens, UniProt P41970 1-407).
T6 sequence: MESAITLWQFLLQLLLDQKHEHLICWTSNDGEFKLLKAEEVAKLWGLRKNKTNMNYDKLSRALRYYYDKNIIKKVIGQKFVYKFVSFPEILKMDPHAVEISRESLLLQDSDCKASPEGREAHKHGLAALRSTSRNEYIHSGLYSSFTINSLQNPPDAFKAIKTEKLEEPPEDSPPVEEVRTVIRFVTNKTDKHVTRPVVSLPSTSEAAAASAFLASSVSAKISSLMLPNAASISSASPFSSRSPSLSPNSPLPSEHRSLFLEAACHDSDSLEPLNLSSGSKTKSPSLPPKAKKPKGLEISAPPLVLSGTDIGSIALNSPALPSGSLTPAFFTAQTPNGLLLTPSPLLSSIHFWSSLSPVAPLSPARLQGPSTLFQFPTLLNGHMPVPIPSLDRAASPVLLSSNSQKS
The note with it: protein: recombinant; tags: N-terminal GST; dsDNA, one strand shown. A digest of the protocol:
as §1

Another experiment addresses T7, FEV (Homo sapiens, UniProt Q99581 1-238).
T7 sequence: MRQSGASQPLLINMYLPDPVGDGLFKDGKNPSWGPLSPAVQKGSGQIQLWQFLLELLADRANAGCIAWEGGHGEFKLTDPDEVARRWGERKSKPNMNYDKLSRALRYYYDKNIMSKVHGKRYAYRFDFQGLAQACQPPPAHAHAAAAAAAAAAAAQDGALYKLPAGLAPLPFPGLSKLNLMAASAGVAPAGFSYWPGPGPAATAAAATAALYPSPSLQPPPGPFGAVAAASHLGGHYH
The note with it: protein: recombinant; tags: N-terminal GST; dsDNA, one strand shown. A digest of the protocol: as §1

A further experiment addresses ETV5 (Homo sapiens, UniProt P41161 1-510). Conditions: protein: recombinant; tags: N-terminal GST; dsDNA, one strand shown. A digest of the protocol:
as §1

In another experiment the target is HSF1 (Homo sapiens, UniProt Q00613 1-529). Conditions: protein: recombinant; tags: N-terminal GST; chain copies: 3; dsDNA, one strand shown. An outline of the steps: as §1
HSF1, sequence (Q00613 whole entry): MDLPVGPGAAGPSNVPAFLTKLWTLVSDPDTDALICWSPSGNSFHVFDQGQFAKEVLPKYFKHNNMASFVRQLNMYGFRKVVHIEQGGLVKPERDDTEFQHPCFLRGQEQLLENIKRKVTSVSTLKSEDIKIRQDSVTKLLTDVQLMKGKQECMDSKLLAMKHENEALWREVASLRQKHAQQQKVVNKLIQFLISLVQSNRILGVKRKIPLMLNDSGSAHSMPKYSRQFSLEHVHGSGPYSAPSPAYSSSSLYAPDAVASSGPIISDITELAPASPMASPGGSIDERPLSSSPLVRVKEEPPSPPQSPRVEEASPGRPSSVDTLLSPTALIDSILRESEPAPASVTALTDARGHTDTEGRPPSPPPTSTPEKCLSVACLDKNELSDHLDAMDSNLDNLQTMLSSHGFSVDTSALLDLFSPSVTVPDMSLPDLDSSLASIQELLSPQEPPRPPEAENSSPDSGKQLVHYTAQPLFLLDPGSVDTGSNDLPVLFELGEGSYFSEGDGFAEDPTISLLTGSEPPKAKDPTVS
The next experiment has as its target T8, SPIC (Homo sapiens, UniProt Q8N5J4 1-248).
T8 sequence: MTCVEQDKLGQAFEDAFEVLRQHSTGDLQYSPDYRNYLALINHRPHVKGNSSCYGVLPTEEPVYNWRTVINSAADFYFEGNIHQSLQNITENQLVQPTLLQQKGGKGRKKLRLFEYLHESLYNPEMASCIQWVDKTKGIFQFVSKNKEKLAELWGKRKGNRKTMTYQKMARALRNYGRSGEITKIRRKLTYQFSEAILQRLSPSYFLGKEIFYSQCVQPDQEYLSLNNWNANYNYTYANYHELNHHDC
The note with it: protein: recombinant; tags: N-terminal GST; dsDNA, one strand shown. A digest of the protocol:
as §1

For a further experiment, the target named is ELF4 (Homo sapiens, UniProt Q99607 1-663). Conditions: protein: recombinant; tags: N-terminal GST; dsDNA, one strand shown. A digest of the protocol: as §1
ELF4, sequence (Q99607 whole entry): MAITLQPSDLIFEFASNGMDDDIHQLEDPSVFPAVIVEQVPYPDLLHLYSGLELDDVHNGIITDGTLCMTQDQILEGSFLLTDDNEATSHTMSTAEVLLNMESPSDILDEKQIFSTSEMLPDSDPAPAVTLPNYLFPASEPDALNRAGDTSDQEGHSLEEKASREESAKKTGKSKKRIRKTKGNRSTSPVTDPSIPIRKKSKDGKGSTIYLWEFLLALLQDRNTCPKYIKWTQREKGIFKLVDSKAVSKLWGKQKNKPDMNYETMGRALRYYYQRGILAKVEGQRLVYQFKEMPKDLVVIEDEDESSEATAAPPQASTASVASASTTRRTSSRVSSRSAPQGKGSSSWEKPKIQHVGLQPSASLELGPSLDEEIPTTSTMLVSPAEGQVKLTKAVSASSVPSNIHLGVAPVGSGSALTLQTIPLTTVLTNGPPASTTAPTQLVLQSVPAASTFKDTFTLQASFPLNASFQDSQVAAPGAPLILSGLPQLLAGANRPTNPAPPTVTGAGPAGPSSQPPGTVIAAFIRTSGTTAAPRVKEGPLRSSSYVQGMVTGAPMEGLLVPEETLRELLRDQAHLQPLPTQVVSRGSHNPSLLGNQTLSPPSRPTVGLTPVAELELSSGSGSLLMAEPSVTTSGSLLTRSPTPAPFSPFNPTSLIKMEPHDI
A further experiment concerns the target T9, ELK4 (Homo sapiens, UniProt P28324-2 1-405).
T9 sequence: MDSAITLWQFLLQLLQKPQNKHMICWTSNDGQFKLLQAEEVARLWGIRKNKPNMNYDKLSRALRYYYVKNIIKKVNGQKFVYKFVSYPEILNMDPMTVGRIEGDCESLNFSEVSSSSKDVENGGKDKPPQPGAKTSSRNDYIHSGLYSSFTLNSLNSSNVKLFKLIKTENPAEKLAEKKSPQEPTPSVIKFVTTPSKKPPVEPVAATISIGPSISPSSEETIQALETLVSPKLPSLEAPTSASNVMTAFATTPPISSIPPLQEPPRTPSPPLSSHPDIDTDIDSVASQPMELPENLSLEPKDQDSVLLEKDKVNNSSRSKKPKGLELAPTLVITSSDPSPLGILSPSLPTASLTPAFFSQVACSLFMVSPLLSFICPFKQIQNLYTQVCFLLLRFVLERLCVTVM
The note with it: protein: recombinant; tags: N-terminal GST; dsDNA, one strand shown. An outline of the steps: as §1

For another experiment, the target named is T10, ELF3 (Homo sapiens, UniProt P78545 1-371).
T10 sequence: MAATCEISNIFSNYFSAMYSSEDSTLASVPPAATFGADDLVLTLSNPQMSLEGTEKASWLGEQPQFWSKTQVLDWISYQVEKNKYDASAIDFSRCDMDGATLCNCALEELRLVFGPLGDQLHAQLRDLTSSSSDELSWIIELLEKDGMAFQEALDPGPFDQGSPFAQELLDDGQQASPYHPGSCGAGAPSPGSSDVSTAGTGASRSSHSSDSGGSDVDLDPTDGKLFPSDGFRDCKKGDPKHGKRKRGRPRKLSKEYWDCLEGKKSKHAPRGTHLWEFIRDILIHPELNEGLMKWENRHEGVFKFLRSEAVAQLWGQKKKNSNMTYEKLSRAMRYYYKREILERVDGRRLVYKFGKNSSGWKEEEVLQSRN
The note with it: protein: recombinant; tags: N-terminal GST; dsDNA, one strand shown. An outline of the steps:
as §1

In the next experiment the target is CRX (Homo sapiens, UniProt O43186 1-299). Conditions: protein: recombinant; tags: N-terminal GST; dsDNA, one strand shown. A digest of the protocol: as §1
CRX, sequence (O43186 whole entry): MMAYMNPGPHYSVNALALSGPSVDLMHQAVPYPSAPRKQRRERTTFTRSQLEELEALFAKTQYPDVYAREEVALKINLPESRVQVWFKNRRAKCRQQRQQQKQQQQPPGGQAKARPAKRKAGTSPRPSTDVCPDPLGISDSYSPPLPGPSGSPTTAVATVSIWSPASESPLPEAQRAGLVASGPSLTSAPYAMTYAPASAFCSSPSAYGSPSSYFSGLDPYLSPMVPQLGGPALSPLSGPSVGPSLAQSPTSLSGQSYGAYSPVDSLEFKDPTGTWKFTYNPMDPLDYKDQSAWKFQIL
A further experiment has as its target ETV1 (Homo sapiens, UniProt P50549 1-477). Conditions: protein: recombinant; tags: N-terminal GST; dsDNA, one strand shown. An outline of the steps: as §1

ETV1, sequence (P50549 whole entry): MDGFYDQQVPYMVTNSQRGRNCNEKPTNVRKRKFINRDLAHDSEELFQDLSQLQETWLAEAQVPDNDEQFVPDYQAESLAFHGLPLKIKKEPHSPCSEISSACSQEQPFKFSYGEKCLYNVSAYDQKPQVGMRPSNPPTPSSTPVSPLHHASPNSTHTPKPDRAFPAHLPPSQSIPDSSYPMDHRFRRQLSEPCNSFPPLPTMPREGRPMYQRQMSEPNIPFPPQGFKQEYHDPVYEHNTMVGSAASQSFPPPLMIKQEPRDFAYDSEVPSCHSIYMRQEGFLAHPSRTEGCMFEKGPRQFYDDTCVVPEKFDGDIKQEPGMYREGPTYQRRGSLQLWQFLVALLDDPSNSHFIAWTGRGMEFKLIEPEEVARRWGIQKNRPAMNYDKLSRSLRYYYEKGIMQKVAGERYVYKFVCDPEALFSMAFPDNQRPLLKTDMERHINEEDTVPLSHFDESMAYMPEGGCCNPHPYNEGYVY
ETV5, sequence (P41161 whole entry): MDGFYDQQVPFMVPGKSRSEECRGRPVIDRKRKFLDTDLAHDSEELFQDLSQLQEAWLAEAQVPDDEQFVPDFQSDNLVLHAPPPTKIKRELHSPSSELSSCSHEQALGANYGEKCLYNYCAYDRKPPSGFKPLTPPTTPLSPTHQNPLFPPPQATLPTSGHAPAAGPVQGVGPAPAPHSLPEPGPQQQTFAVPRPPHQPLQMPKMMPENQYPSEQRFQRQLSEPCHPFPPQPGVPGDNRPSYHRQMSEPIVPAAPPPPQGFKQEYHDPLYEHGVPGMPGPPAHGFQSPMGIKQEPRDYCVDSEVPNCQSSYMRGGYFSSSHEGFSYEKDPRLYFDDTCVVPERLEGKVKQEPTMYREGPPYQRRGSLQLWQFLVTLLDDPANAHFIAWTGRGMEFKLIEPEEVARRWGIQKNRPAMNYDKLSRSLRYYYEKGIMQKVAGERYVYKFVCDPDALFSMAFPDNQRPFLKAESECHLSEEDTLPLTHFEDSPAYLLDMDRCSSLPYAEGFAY
SPIB, sequence (Q01892 whole entry): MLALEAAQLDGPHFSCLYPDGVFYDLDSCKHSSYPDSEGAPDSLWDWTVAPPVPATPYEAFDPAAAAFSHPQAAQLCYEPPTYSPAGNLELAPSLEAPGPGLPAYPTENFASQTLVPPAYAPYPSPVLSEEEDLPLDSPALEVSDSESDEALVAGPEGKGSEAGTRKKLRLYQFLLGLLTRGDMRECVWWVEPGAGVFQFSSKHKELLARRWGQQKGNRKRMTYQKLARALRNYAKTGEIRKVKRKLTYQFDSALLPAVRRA
ELF1, sequence (P32519 whole entry): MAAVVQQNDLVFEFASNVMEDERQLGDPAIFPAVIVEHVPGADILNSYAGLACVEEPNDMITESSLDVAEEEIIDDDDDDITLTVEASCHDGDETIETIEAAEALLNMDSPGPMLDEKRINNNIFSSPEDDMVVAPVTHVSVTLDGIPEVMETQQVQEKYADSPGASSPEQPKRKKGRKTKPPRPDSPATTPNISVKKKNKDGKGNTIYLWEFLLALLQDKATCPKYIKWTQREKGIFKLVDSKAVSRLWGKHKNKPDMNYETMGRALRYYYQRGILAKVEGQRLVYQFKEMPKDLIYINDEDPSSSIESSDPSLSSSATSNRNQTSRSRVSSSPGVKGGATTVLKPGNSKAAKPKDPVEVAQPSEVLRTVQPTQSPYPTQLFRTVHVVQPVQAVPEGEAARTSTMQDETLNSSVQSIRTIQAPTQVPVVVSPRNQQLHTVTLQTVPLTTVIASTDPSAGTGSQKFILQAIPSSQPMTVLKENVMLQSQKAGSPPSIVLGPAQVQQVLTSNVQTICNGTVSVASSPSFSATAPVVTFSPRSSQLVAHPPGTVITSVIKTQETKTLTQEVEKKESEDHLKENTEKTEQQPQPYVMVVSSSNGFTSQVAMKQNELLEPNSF

With CATGAT, the binding signal in the experiment with FLI1 was 1.15 fold enrichment (6-mer frequency, TF over GST control); with ELK1 it was 1.06 fold enrichment (6-mer frequency, TF over GST control); with GABPA it was 1.19 fold enrichment (6-mer frequency, TF over GST control); in the experiment with ERG, 1.03 fold enrichment (6-mer frequency, TF over GST control); with ELF1, 1.09 fold enrichment (6-mer frequency, TF over GST control); with EHF, 1.09 fold enrichment (6-mer frequency, TF over GST control). The binding signal is 1.03 fold enrichment (6-mer frequency, TF over GST control) with SPI1; 1.04 fold enrichment (6-mer frequency, TF over GST control) with SPIB; 1.19 fold enrichment (6-mer frequency, TF over GST control) in the experiment with ELK3; 1.06 fold enrichment (6-mer frequency, TF over GST control) in the experiment with FEV; 1.08 fold enrichment (6-mer frequency, TF over GST control) in the experiment with ETV5; 1.1 fold enrichment (6-mer frequency, TF over GST control) in the experiment with HSF1. In addition, the binding signal with SPIC is 1.14 fold enrichment (6-mer frequency, TF over GST control); with ELF4, 1.17 fold enrichment (6-mer frequency, TF over GST control); with ELK4 it was 1.13 fold enrichment (6-mer frequency, TF over GST control); with ELF3 it was 1.08 fold enrichment (6-mer frequency, TF over GST control); with CRX it was 1.17 fold enrichment (6-mer frequency, TF over GST control); in the experiment with ETV1 it was 1.07 fold enrichment (6-mer frequency, TF over GST control).
